BAZ2B inh: BAZ2B (human) inhibition | 360,000 compounds, 4.4% hits | AlphaScreen BAZ2B-H3K14Ac peptide displacement | Potency, µM (top dose mostly 114 µM), inactives show at the highest dose activity change, negative = inhibition, usual class: inhibitors; note: % is set by controls: 0 for no effect and ±100 for the full control effect; nearly all actives have a fitted effect of over 60% in size
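BAZ2B (50 nM) with biotin-H3(5-23)K14Ac peptide (50 nM) in PBS pH 7.4, 0.01% Tween-20, preformed 30 min, then compound 30 min at room temperature; top concentration 110uM. AlphaScreen streptavidin donor/nickel chelate acceptor beads (10 ug/mL final), 20 min dark, signal read.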
JMJD2A Tudor: inhibitors of human JMJD2A Tudor domain; O75164; AlphaScreen JMJD2A-Tudor / H3K4me3 peptide binding; Potency, µM (top dose mostly 114 µM), inactives show at the top dose activity change, negative = inhibition, hits mostly inhibitors; 390,000 compounds, 4.4% hits; note: % is set by controls: 0 for no effect and ±100 for the full control effect; nearly all actives have a fitted effect of over 50% in size
Target sequence (O75164 whole entry, looked up, the tested form may be a part): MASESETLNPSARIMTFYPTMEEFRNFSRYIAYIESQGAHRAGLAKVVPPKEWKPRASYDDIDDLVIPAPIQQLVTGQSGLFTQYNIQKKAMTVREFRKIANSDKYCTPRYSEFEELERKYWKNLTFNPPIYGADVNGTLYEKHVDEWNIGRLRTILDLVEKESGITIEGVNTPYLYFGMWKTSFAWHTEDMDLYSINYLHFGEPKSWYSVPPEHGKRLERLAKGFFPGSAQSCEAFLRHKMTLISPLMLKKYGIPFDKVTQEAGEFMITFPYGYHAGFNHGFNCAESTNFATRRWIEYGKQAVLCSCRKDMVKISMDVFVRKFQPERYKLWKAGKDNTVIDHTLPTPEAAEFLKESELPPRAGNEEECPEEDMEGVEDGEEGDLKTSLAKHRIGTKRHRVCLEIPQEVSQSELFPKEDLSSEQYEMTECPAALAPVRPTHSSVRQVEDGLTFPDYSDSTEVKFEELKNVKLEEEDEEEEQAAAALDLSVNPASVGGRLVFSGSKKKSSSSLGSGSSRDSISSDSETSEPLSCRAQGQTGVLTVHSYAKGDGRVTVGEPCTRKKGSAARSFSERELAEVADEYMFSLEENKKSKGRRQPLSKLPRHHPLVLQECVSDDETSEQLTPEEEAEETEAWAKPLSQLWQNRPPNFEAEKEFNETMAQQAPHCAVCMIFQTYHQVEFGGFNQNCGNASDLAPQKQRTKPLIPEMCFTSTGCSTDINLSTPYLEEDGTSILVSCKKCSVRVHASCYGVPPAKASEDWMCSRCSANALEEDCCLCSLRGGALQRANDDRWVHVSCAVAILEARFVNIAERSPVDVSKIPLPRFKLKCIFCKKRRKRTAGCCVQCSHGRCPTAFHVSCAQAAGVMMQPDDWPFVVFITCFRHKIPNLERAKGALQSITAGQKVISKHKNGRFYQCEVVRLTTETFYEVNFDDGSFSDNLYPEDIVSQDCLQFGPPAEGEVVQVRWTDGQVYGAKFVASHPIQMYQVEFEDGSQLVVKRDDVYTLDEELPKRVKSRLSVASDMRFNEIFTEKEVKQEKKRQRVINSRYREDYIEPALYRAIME
G9a block: G9a (human) methyltransferase inhibition | Q96KQ7 | G9a H3K9 monomethylation, AlphaScreen, 2 h | Potency, µM (series often up to 102 µM), without a hit: at the top dose activity, negative = inhibition, actives largely listed as inhibitors | 350,000 compounds, 8.8% hits | AID 504332; note: % is set by controls: 0 for no effect and ±100 for the full control effect; nearly all actives have a fitted effect of over 75% in size
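AlphaScreen detection with an anti-monomethyl H3K9 antibody quantified product after a 2 h room-temperature reaction containing 500 nM biotinylated H3K9 peptide, 20 µM SAM and 20 nM enzyme, which had been preincubated 15 min with compound.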
HP1b binding inh: HP1-beta chromodomain-methylated histone interaction inhibition. P83916. 390,000 compounds, 0.56% hits. AlphaScreen HP1-beta / biotin-H3K9me3 peptide binding. Potency, µM (doses to about 114 µM), inactives show top-dose activity change, negative = inhibition, most hits filed as inhibitors; note: nearly all actives have a fitted effect of over 70% in size
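HP1-beta protein (50 nM final) preincubated 30 min at room temperature with biotinylated H3(1-18)K9me3 peptide (50 nM) in PBS pH 7.4, 0.01% Tween-20, then compound added for 30 min. AlphaScreen streptavidin donor/nickel chelate acceptor beads (10 ug/mL final), 30 min dark, luminescence read.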
GLS inh: blocks human kidney-isoform glutaminase activity; O94925; GLS enzymatic activity, qHTS titration; Potency, µM (series often up to 45.5 µM), for inactives: top-dose activity change, negative = inhibition, hits mostly inhibitors; 410,000 compounds, 0.21% hits; AID 624170; note: % is set by controls: 0 for no effect and ±100 for the full control effect
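Coupled fluorescence readout: glutamate oxidase/HRP/Amplex Red detect glutamate formed by hKGA from L-glutamine (1 mM solution added). Buffer 45 mM KH2PO4 pH 8.2, 0.02% Tween-20; reads at t0 and 30 min RT.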
Active calls of the source: *; ? = inconclusive; · = not tested or not shown; ! = repeats disagree; [ ] = dose if it differs, or a comment. Sampled rows, rich in hits. Any-hit rate of the full collection: about 10%. Calls come from the whole dose curve; as a rule, active = well fitted curve in the direction sought with a large enough effect; inconclusive = small, poorly fitted or top-dose-only effect, or another doubt; inactive = no such curve, though single readings can be large; an effect the other way counts as inactive or inconclusive. Potency is the fitted concentration of half-maximal effect.

SMILES | BAZ2B inh | JMJD2A Tudor | G9a block | HP1b binding inh | GLS inh
COc1cccc(C(=O)NCCS(=O)(=O)N2CCCCCC2)c1 | -3% | -13% | ? | 15% | 2%
O=C(N/N=C/c1ccc(O)c(O)c1)N/N=C/c1ccc(O)c(O)c1 | 32µM* | 11µM* | 45µM* | 35µM* | -10%
Cc1c(C(=O)OCC2CCCO2)[nH]c2c1C(=O)CC(c1ccco1)C2 (centres undefined) | 22µM* | ? | 18µM* | ? | -2%
Cc1ccc(NC(=S)Nc2cccc(-c3n[nH]c(=S)o3)c2)cc1 | ? | -28% | 50µM* | -19% | 14%
COc1ccc(CCNC(=O)CS(=O)(=O)c2cn(CC(=O)N3CCOCC3)c3ccccc23)cc1OC | · | -19% | 50µM* | 26% | -13%
O=C(CS(=O)CC(=O)Nc1cccc2c1CCCC2)Nc1ccc(F)cc1 (centres undefined) | -4% | -13%[57.1 µM] | 2%[59 µM] | 18% | 2%
Cc1cccc(NC(=S)NCCc2ccccc2)n1 | -38% | -15% | -117% | 17% | -15%
O=C1C(=O)N(CC2CCCO2)C(c2ccccc2[N+](=O)[O-])/C1=C(/O)c1ccccc1 (centres undefined) | ? | -31% | 32µM* | 14% | 6%
CCOC(=O)c1c(-c2ccc(C)o2)csc1NC(=O)COC(=O)c1ccc(NC(N)=O)cc1 | 79µM* | ? | 3.5µM* | -1% | 11%
S=C(NCc1cccnc1)Nc1cccc2ccccc12 | 3% | -5% | -8%[59 µM] | 49% | 7%
O=C1c2ccccc2NC(c2cc(Br)c3c(c2)OCO3)N1Cc1ccco1 (centres undefined) | · | -18%[57.1 µM] | · | 12%[57 µM] | ·
COc1cc(CN2CCN(Cc3ccc(SC)cc3)CC2)cc(OC)c1O | 50µM* | 0.89µM* | 7.9µM* | 25µM* | 0%
COc1cc(C(c2c(C)[nH][nH]c2=O)c2c(C)[nH][nH]c2=O)cc([N+](=O)[O-])c1O | ? | 45µM* | ? | ? | ?
COc1ccc(N=Nc2n(C)c3ccccc3[n+]2C)cc1 | 40µM* | · | · | · | ·
S=C1SCN(Cc2ccccc2)CN1Cc1ccco1 | · | · | · | · | -2%
O=C1CCCN1CCC1CCN(C2CC(=O)N(c3ccc(Cl)cc3)C2=O)CC1 (centres undefined) | -7% | -19% | 11µM* | 29% | 8%
O=C(CNC1CCCCCC1)Nc1ccc(N2CCCC2)cc1 | ? | · | 28µM* | · | ·
C=CCSc1ncccc1C(=O)NCc1ccc(C)cc1 | ? | 1% | 8%[0.501 µM] | 31% | -7%
COC(=O)c1ccc(-c2nc3cc(Cl)c(N)cc3s2)cc1 | 2% | 10% | 4%[59 µM] | 45% | -4%
CC(C)NC[C@H](O)COc1cccc2ccccc12 | · | -14% | 2%[59 µM] | 32% | -14%
COc1ccc(OCc2ccc(-c3nc(C#N)c(N4CCC(C(N)=O)CC4)o3)o2)cc1 | ? | ? | -7%[59 µM] | 14% | -5%
CN(CC(=O)Nc1ccc(Cl)c(Cl)c1)C1CCCCC1 | -28% | 22µM* | 22µM* | ? | -2%
COc1cc(/C=C2\N=C3CCCCCN3C2=O)ccc1O | -24% | -18% | ? | 39% | -1%
O=C(COC(=O)CC1CCCC1)Nc1ccccc1[N+](=O)[O-] | ? | ? | -6%[12.7 µM] | ? | -4%
Nc1ccc(Br)c2c1C(=O)c1ccccc1C2=O | 10µM* | ? | 4%[0.0925 µM] | ? | -2%
SMILES | BAZ2B inh | JMJD2A Tudor | G9a block | HP1b binding inh | GLS inh
N#C/C(=N\O)c1nc2ccccc2[nH]1 | ? | 56µM* | 9% | 15% | 9%
O=C(O)CC1Sc2ccccc2NC1=O (centres undefined) | -6% | -12% | ? | 46% | -4%
COc1ccccc1-c1cc(C(=O)Nc2cc(C)on2)no1 | 4% | -6% | 2% | 31% | -9%
CC(=Nc1ccccc1)C1=C(O)COC1=O | ? | -8% | -21% | 32% | 5%
Cn1c(=O)c([N+](=O)[O-])c(NCc2ccccc2Cl)c2ccccc21 | -37% | -28% | · | 4% | -8%
O=C(CSc1cn(CCNC(=O)c2ccccc2)c2ccccc12)NCC1CCCO1 (centres undefined) | -5% | -12% | 1% | 29% | 13%
COc1ccc(CNC(=O)COC(=O)c2cc(C)nc3ccccc23)cc1 | · | -19% | · | 10% | 3%
CNc1cc([N+](=O)[O-])ccc1N/C=C/C(=O)c1ccc2c(c1)OCO2 | -7% | -12% | 40%[59 µM] | 23% | -3%
Cc1ccc(NC(=O)COC(=O)C2CC(=O)N(Cc3ccccc3)C2)cc1S(=O)(=O)N(C)C (centres undefined) | -17% | -4%[57.1 µM] | 40µM* | 31% | 0%
Cc1ccc(S(=O)(=O)Nc2cccc(C(=O)NCCN3CCOCC3)c2)cc1F | -4% | -2% | -1%[12.7 µM] | 13% | 2%
O=C1CCCC(O)=C1N=Nc1ccc(Cl)c(Cl)c1 | ? | -18% | ? | 13% | -2%
COc1cc(-c2ccno2)ccc1S(=O)(=O)N1CCN(c2ccc(F)cc2)CC1 | -19% | -24% | -34%[59 µM] | 15% | 10%
O=C(Nc1cccnc1)C12CC3CC(CC(C3)C1)C2 | -11% | -14% | -3% | 27% | 6%
O=C(O)c1cc(C2CC2)nc2ccccc12 | -6% | -18% | ? | 38% | 4%
COc1ccc(O)c(CN2CCN(C/C=C/c3ccccc3)CC2)c1 | ? | 56µM* | ? | -20% | 24%
CCOc1c(O)ccc(/C=C2\SC(=S)NC2=O)c1[N+](=O)[O-] | 40µM* | ? | 14µM* | ? | 35%
Cc1cccc(C(=O)Nc2nnc(-c3ccco3)o2)c1 | 45µM* | ? | 5% | 35% | -4%
Cc1ccc(S(=O)(=O)N(CC(=O)NC2CCCCCC2)c2ccccc2F)cc1 | 0% | -9% | -1% | 13% | 2%
CN1CCN(c2ccc([N+](=O)[O-])c(-n3nc(-c4ccccc4)c4ccccc4c3=O)c2)CC1 | 35µM* | 40µM* | 45µM* | -47% | -4%
COc1ccc(-c2cn[nH]c2N)cc1 | 5% | -19% | ? | 20% | 1%
Cc1cccc(N/N=C/c2ccncc2)c1 | -39% | ? | 50µM* | -9% | -26%
COCCCN1CC(=O)N2C(c3cccc(OC)c3OC)c3[nH]c4ccccc4c3C[C@H]2C1=O (some centres undefined) | -8% | -22% | 14%[2.33 µM] | 10% | 0%
COc1ccc2c(c1)c(C(=O)CN1CCN(c3ccccc3)CC1)c(C)n2C | ? | -33% | 35µM* | -7% | 4%
O=c1[nH]c(=S)[nH]c(-c2ccccc2)c1Cc1c(O)ccc2ccccc12 | · | · | 16%[59 µM] | · | ·
NC(=S)Nc1cccc(-c2n[nH]c(=S)o2)c1 | -21% | ? | 40µM* | 12% | 25%

Source: PubChem (National Center for Advancing Translational Sciences (NCATS))
